Screening results: PubChem, several laboratories
Hits are enriched below; roughly 2.2% of the tested compounds scored in any of these assays.
APP transl inh: APP translation inhibition. 190,000 tested, 0.82% active. SH-SY5Y APP 5'UTR-luciferase reporter, luminescence. inhibition, % at 2 µM. AID 1285;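 active means inhibition above a set limit, derived from the sample mean plus 3 SD, cut at about 45% in these data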
KLF5 inh: suppresses KLF5 promoter-driven expression; DLD-1 KLF5 promoter-luciferase reporter, luminescence; inhibition, % at 5 µM; 290,000 tested, 0.23% active; AID 1700;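 active means inhibition above a per-plate limit of that plate's mean compound inhibition plus 3 SD, cut at about 60% in these data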;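 further: higher means less KLF5 promoter-driven luciferase light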
IEC-6 cytotox: IEC-6 cytotoxicity, counter-screen for KLF5 inhibitors; luminescence viability; inhibition, % at 5 µM; 290,000 tested, 0.78% active; in the data active means inhibition above about 22%
Ba/F3 V617F tox: reduce viability of Ba/F3 cells dependent on JAK2V617F; Ba/F3 EpoR-JAK2V617F viability, ATP luminescence; inhibition, % at 5.6 µM; AID 1446; 220,000 tested, 1.1% active;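 active means inhibition above the campaign mean plus 3 SD over all tested compounds, cut at about 24% in these data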;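 further: cytokine-independent growth of Ba/F3 cells driven by EpoR plus mutant JAK2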
BaF3 parental: parental Ba/F3 viability inhibition as JAK2V617F counter-screen | 220,000 tested, 1.1% active | CellTiter-Glo ATP luminescence | inhibition, % at 5.6 µM;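 active means inhibition above a per-campaign cutoff, the mean inhibition of all tested compounds plus 3 SD, cut at about 27% in these data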
aSyn UTR inh: MLPCN primary screen, SNCA 5' untranslated region | AID 1813 | inhibition, % (tested at 7.5 µM) | 300,000 tested, 0.82% active | alpha-synuclein 5'UTR reporter, inhibitor activity; in the data active means inhibition above about 60%;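 further: H4 neuroglioblastoma cells stably carrying SNCA 5'UTR luciferase fusion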
Of the large screens only hits and unclear results are named; the others gave an inactive call.

CCN1CCN(CCCN(Cc2ccco2)C(=S)Nc2cc(Cl)ccc2C)CC1	Ba/F3 V617F tox 63, BaF3 parental 69
Cc1cccc(-n2nnc3c(=O)n(CC(=O)Nc4cc(C)on4)cnc32)c1	none
CN(C)CCCNc1c2ccccc2nc2ccccc12	aSyn UTR inh 71 (no result: APP transl inh, Ba/F3 V617F tox, BaF3 parental)
Cc1cnc(NC(=O)Nc2ccc(Cl)cc2)s1	IEC-6 cytotox 29, Ba/F3 V617F tox 92, BaF3 parental 72
COC(=O)c1cccc(NC(=O)/C=C/c2ccc3c(c2)OCO3)c1	aSyn UTR inh 102.3
Cc1ccc(CSc2nc3ccncc3[nH]2)cc1	aSyn UTR inh 72.5
CCC(=O)N1CCc2cc(S(=O)(=O)CCC(=O)Nc3ccc(CC)cc3)ccc21	BaF3 parental 93.3
CN(C)c1ccc(-c2n(C)c3ccccc3[n+]2C)cc1	Ba/F3 V617F tox 91.2, BaF3 parental 71.0 (no result: APP transl inh)
Fc1ccc(-c2csc(-c3cccnc3)n2)cc1F	none (no result: APP transl inh, Ba/F3 V617F tox, BaF3 parental)
O=[N+]([O-])c1cc(Cl)ccc1Sc1cccc2cccnc12	none
COc1ccccc1C(=O)O/N=C(\N)c1ccccn1	none (no result: APP transl inh)
Cc1cccc(OCC(=O)N2CCc3ccccc3C2)c1	none (no result: APP transl inh, Ba/F3 V617F tox, BaF3 parental)
CN(C)S(=O)(=O)c1ccc(C(=O)Nc2nnc(-c3ccc4c(c3)CCCC4)o2)cc1	aSyn UTR inh 69
N#C/C(=C/c1ccc(N2CCOCC2)o1)c1ccc(Br)cc1	Ba/F3 V617F tox 58, BaF3 parental 62
CSc1cccc(NC(=O)N2CCCC(CNS(=O)(=O)Cc3ccccc3)C2)c1 (stereo not given)	none
Cc1ccc(Cn2c(O)c(N=NC(=S)Nc3ccccc3F)c3ccccc32)cc1	aSyn UTR inh 71.4
O=C1CN(C(=O)Cn2ncc(Cl)c(Cl)c2=O)c2ccccc2N1	APP transl inh 89.6
CC(=O)c1ccc(OC(=O)COc2ccccc2Cl)cc1	none (no result: APP transl inh, Ba/F3 V617F tox, BaF3 parental)
CCNc1nc(C)c2cc(Br)c(=O)n(CC)c2n1	aSyn UTR inh 76.5
COc1ccc(NS(=O)(=O)c2ccc(N3CCOCC3)c(NC(=O)C(C)C)c2)cc1	Ba/F3 V617F tox 40.4, BaF3 parental 57.6
CCOC(=O)c1c(C)[nH]c(C(=O)COC(=O)c2ccc(O)cc2)c1C	Ba/F3 V617F tox 39, BaF3 parental 40 (no result: APP transl inh)
COc1ccc2cc(CN(CC3CCCO3)C(=O)Nc3ccccc3OC)c(=O)[nH]c2c1 (stereo not given)	aSyn UTR inh 66
COc1ccccc1NC(=O)COC(=O)c1ccccc1OCC(=O)Nc1ccc(SC(F)F)cc1	none
N#C/C(=C/c1ccc(N2CCOCC2)o1)c1nc2ccccc2[nH]1	none (no result: aSyn UTR inh)
N/C(=N\OC(=O)c1ccc([N+](=O)[O-])cc1)c1cccnc1	none
Cc1ccc(S(=O)(=O)Oc2ccccc2/C=N/N=C(N)N)cc1	none
CCn1c(C)[n+](CC)c2ccc(C(=O)N(C)c3ccccc3)cc21	none
CCn1c(C)nc2cc(C(=O)N/N=C/c3ccc(OC)cc3)ccc21	none
c1ccc(N2CCN(c3nnnn3-c3ccccc3)CC2)cc1	APP transl inh 48
Cc1nc(-c2ccccc2)sc1C(=O)NN	APP transl inh 72.7
CC(=O)/C(=N\Nc1ccccc1)Sc1cccc2cccnc12	none
Cc1[nH]c2ccccc2c1C1(O)C(=O)N(Cc2ccc3c(c2)OCO3)c2ccccc21 (stereo not given)	Ba/F3 V617F tox 78.5, BaF3 parental 84.6
COc1ccc(NC(=O)n2ncc3c(C)cccc32)cc1	none (no result: APP transl inh, Ba/F3 V617F tox, BaF3 parental)
CC(=O)Nc1ccc(S(=O)(=O)N(Cc2cc3ccc(C)cc3[nH]c2=O)CC2CCCO2)cc1 (stereo not given)	aSyn UTR inh 82 (no result: APP transl inh, Ba/F3 V617F tox, BaF3 parental)
COc1ccc(C2=[N+](C)CCn3cccc32)c(OC)c1	Ba/F3 V617F tox 76.7, BaF3 parental 67.4
S=C(Nc1ccccc1)N1CCCN1c1ccccc1	Ba/F3 V617F tox 24.1, BaF3 parental 30.5 (no result: APP transl inh)
COC(=O)c1cccc(NC(=O)CSc2nnc(-c3ccco3)o2)c1	none (no result: APP transl inh, Ba/F3 V617F tox, BaF3 parental)
COc1ccc(Cn2c(C3CCCCC3)nc3c(c(=O)c4ccccc4n3C)c2=O)cc1	none (no result: APP transl inh)
C[n+]1ccc(/C=C/c2ccccc2O)c2ccccc21	Ba/F3 V617F tox 58, BaF3 parental 71
Cc1sc(NC(=O)c2c(F)cccc2F)nc1-c1ccccc1	none (no result: APP transl inh, Ba/F3 V617F tox, BaF3 parental)
COc1cc(OC)cc(C(=O)NNC(=S)NC(=O)c2cccnc2)c1	none (no result: APP transl inh, Ba/F3 V617F tox, BaF3 parental)
O=C(Nc1nnc(-c2ccc3c(c2)CCCC3)o1)c1c(F)cccc1F	BaF3 parental 61
CCCC(=O)OCC(=O)c1[nH]c(C)c(C(C)=O)c1C	none
Cc1ccc(NC(=S)N(CCCN2CCOCC2)Cc2ccco2)cc1Cl	none
O=C(O)c1cccc(N/N=C/c2cccs2)c1	aSyn UTR inh 95.8
C=Cn1cc[n+](CC(=O)c2ccc(Br)cc2)c1	none (no result: APP transl inh, Ba/F3 V617F tox, BaF3 parental)
Oc1ccc(-c2csc(-c3cccnc3)n2)cc1O	Ba/F3 V617F tox 40.8, BaF3 parental 37.1 (no result: APP transl inh)
Cc1ccc(C2Cc3cc(O)c(O)cc3CN2)cc1 (stereo not given)	aSyn UTR inh 89.0 (no result: APP transl inh, KLF5 inh, IEC-6 cytotox, Ba/F3 V617F tox, BaF3 parental)
CCCOc1ccc(C(=O)NNC(=S)NC(C)=O)cc1	aSyn UTR inh 67.7
CCOc1ccc(/C=N/NC(=O)c2cc3c(OC)cc(OC)c(OC)c3[nH]2)cc1	none (no result: APP transl inh, Ba/F3 V617F tox, BaF3 parental)
S=c1sc2c(Cl)ncnc2n1-c1ccccc1	APP transl inh 65, aSyn UTR inh 93
C#Cc1ccc([C@H]2C=C(C(=O)NCc3nc4ccccc4[nH]3)O[C@@H](OCC)[C@@H]2CCCO)cc1	none (no result: APP transl inh, KLF5 inh, IEC-6 cytotox, Ba/F3 V617F tox, BaF3 parental)
O=C(NC1CCN(Cc2ccccc2Cl)CC1)c1ccccc1	none (no result: APP transl inh, Ba/F3 V617F tox, BaF3 parental)
CC(NS(=O)(=O)c1ccc2c(c1)C(=O)c1cc(S(=O)(=O)NC(C)C(=O)O)ccc1-2)C(=O)O (stereo not given)	none (no result: APP transl inh, Ba/F3 V617F tox, BaF3 parental)
O=C(Cn1ncc(Cl)c(Cl)c1=O)c1ccc(Cl)cc1	APP transl inh 80.8
COC(=O)c1cnn(-c2cc(Oc3ccccc3)ncn2)c1N	none
O=C(c1cc(COc2ccc3ncccc3c2)on1)N1CCCC1	none (no result: APP transl inh, Ba/F3 V617F tox, BaF3 parental)
Oc1ccccc1-c1nnc(SCCN2CCOCC2)n1Cc1ccccc1	Ba/F3 V617F tox 94, BaF3 parental 83, aSyn UTR inh 81
Clc1ccc(-c2c[n+](Cc3cccc(Cl)c3)c3n2CCC3)cc1	Ba/F3 V617F tox 77.1, BaF3 parental 64.5
O=C(Nc1ccc2oc(=O)ccc2c1)c1ccc(-c2cccc([N+](=O)[O-])c2)o1	aSyn UTR inh 91.5 (no result: APP transl inh)
Cc1cc(=O)[nH]c(SCC(=O)N2CCCc3ccccc32)n1	APP transl inh 65
CC(C)CC(=O)NC(=S)NNC(=O)c1ccc([N+](=O)[O-])cc1	none
Cc1ccc(NC(=O)c2ccc(OCC3CCCO3)cc2)nc1 (stereo not given)	none (no result: APP transl inh, KLF5 inh, IEC-6 cytotox, Ba/F3 V617F tox, BaF3 parental)
COc1cc(/C=C/C(=O)c2ccc([N+](=O)[O-])o2)ccc1O	aSyn UTR inh 67.1 (no result: APP transl inh, KLF5 inh, IEC-6 cytotox, Ba/F3 V617F tox, BaF3 parental)
CCN1CCN(c2ccc(S(=O)(=O)N3CCCCC3)cc2NC(=O)c2ccc([N+](=O)[O-])s2)CC1	none (no result: APP transl inh, KLF5 inh, IEC-6 cytotox, Ba/F3 V617F tox, BaF3 parental)
